Measurements published in PubChem BioAssay AID1159580 (chemical genetic matrix, 2015).
Screen size: about 5,500 compounds; about 2,000 (36%) were called active. Another 18% or so got no clear call; they are omitted. No stated cut-off is given here; in the data, active means normalized growth mostly below about 0.91 (no sharp cut-off); inconclusive means no clear call, values can overlap the other calls; inactive means mostly above about 0.92. Some of the results follow.

Assay: chemical genetic growth profiling, strain panel (AID 1159580);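 further: tested at 20 µM; growth read once vehicle control cultures reached saturation at 30 °C; 1 = growth at the plate median or of vehicle wells; lower values mean less growth of the strain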
Conditions: S. cerevisiae deletion strains, growth OD

Measured: normalized growth

COc1ccc(/C=C/c2cc(O)cc(O)c2)cc1
active: locus YJR043C, strain POL32, hits give low values 0.788 | locus YKL009W, strain mrt4, hits give low values 0.87 | locus YKR001C, strain vps1, hits give low values 0.608 | locus YLR268W, strain sec22, hits give low values 0.872 | locus YLR330W, strain CHS5, hits give low values 0.84 | locus YLR342W, strain FKS1 (second series), hits give low values 0.785 | locus YLR371W, strain rom2, hits give low values 0.793 | locus YLR418C, strain cdc73, hits give low values 0.583 | locus YML032C, strain rad52, hits give low values 0.886 | locus YMR223W, strain ubp8, hits give low values 0.89 | locus YMR263W, strain SAP30, hits give low values 0.883 | locus YNL233W, strain BNI4, hits give low values 0.823 | locus YNL307C, strain MCK1, hits give low values 0.857 | locus YNR052C, strain pop2, hits give low values 0.914 | locus YOL147C, strain pex11, hits give low values 0.868 | locus YOR144C, strain elg1, hits give low values 0.932 | locus YOR184W, strain ser1, hits give low values 0.623 | locus YPR163C, strain tif3, hits give low values 0.842 | strain wtn01, hits give low values 0.838
inactive: locus YJR066W, strain TOR1, hits give low values 0.995 | locus YKL068W, hits give low values 0.982 | locus YKL085W, strain MDH1 (second series), hits give low values 0.946 | locus YKL085W, strain MDH1, hits give low values 0.946 | locus YKL160W, strain elf1, hits give low values 0.996 | locus YKR026C, strain gcn3, hits give low values 1 | locus YKR091W, strain srl3, hits give low values 1 | locus YLL001W, strain dnm1, hits give low values 0.997 | locus YLL026W, hits give low values 1.01 | locus YLL041C, strain sdh2, hits give low values 1.01 | locus YLR027C, strain aat2, hits give low values 1 | locus YLR039C, strain RIC1, hits give low values 0.815 | locus YLR058C, strain SHM2, hits give low values 0.931 | locus YLR102C, strain apc9, hits give low values 0.966 | locus YLR113W, strain HOG1, hits give low values 0.966 | locus YLR221C, strain rsa3, hits give low values 0.999 | locus YLR258W, strain gsy2, hits give low values 0.996 | locus YLR262C, strain YPT6 (second series), hits give low values 0.991 | locus YLR262C, strain YPT6, hits give low values 0.686 | locus YLR320W, strain mms22, hits give low values 0.991 | locus YLR342W, strain FKS1, hits give low values 1 | locus YLR357W, strain rsc2, hits give low values 0.95 | locus YLR370C, strain arc18, hits give low values 1.01 | locus YLR384C, strain iki3, hits give low values 1.01 | locus YML016C, strain PPZ1, hits give low values 0.964 | locus YML120C, strain ndi1, hits give low values 0.997 | locus YML124C, strain tub3, hits give low values 0.972 | locus YMR058W, strain fet3, hits give low values 1 | locus YMR078C, strain ctf18, hits give low values 0.967 | locus YMR125W, strain sto1, hits give low values 1.01 | locus YMR129W, hits give low values 1.01 | locus YMR205C, strain PFK2, hits give low values 0.995 | locus YMR231W, strain pep5, hits give low values 0.992 | locus YMR307W, strain GAS1, hits give low values 0.663 | locus YNL067W, strain RPL9B, hits give low values 0.908 | locus YNL071W, strain lat1, hits give low values 1 | locus YNL153C, strain GIM3, hits give low values 0.931 | locus YNL183C, strain NPR1, hits give low values 0.977 | locus YNL209W, strain ssb2, hits give low values 1.01 | locus YNL248C, strain rpa49, hits give low values 0.999 | locus YNL250W, strain rad50, hits give low values 0.961 | locus YNL271C, strain bni1, hits give low values 0.945 | locus YNL298W, strain CLA4, hits give low values 0.928 | locus YNL322C, strain KRE1 (second series), hits give low values 1.01 | locus YNL322C, strain KRE1, hits give low values 0.945 | locus YNR049C, strain mso1, hits give low values 1.02 | locus YOL012C, strain htz1 0.771 | locus YOR001W, strain rrp6, hits give low values 1 | locus YOR061W, strain CKA2, hits give low values 0.941 | locus YOR069W, strain VPS5, hits give low values 0.927 | locus YOR070C, strain gyp1, hits give low values 1 | locus YOR080W, strain dia2, hits give low values 1 | locus YOR083W, strain WHI5, hits give low values 0.994 | locus YOR106W, strain vam3, hits give low values 0.956 | locus YOR136W, strain idh2, hits give low values 0.936 | locus YOR231W, strain MKK1, hits give low values 0.991 | locus YOR265W, strain rbl2, hits give low values 1.02 | locus YOR270C, strain vph1, hits give low values 0.998 | locus YOR290C, strain snf2, hits give low values 0.995 | locus YOR316C, strain cot1, hits give low values 0.961 | locus YPL051W, strain arl3, hits give low values 0.973 | locus YPL078C, strain atp4, hits give low values 0.998 | locus YPL106C, strain sse1, hits give low values 0.996 | locus YPL240C, strain hsp82, hits give low values 1.01 | locus YPL241C, strain CIN2, hits give low values 0.973 | locus YPL256C, strain CLN2, hits give low values 1.05 | locus YPR119W, strain clb2, hits give low values 0.964 | locus YPR141C, strain kar3, hits give low values 0.977 | locus YPR167C, strain met16, hits give low values 0.969
